Experiment [1] in a line: ACEA_ER_80hr: ACEA Biosciences xCELLigence Real-Time Cell Analysis on Estrogen Receptor Agonism for Proliferation (AID 2282667; active = hit-call score of the fitted dose curve at least 0.9, where 1 is the maximum). The following applies: T47D proliferation, impedance (xCELLigence), 80 h. The procedure, abridged: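 Real-time impedance growth kinetics of human T-47D breast cells read 80 h after dosing, gain-of-signal fitted relative to DMSO. Compounds: 1:4 serial series, top final concentration 100 uM, n = 2.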

Experiment [2] in a line: ATG_CRE_CIS: Attagene CIS-FACTORIAL HepG2 Assay for human cAMP Responsive Element (CRE) binding protein 3 (AID 2282926). The following applies: HepG2 CRE cis-reporter, Attagene multiplexed mRNA; actives raise or lower the signal. A digest of the protocol:
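Multiplexed transcription-unit reporters transfected into HepG2; 24 h dosing; RT-PCR/capillary electrophoresis fluorescence read-out; bidirectional fit vs DMSO.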

The target of experiment [3] is CCAAT/enhancer-binding protein beta (Homo sapiens) (UniProt P17676). In words: ATG_C_EBP_CIS: Attagene CIS-FACTORIAL HepG2 Assay for human CCAAT/Enhancer Binding Protein (C/EBP) beta (AID 2282927). The following applies: HepG2 Attagene cis-factorial transcription factor reporter; actives raise or lower the signal. The procedure, abridged:
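Endogenous C/EBPb-driven reporter transcripts measured in transfected human HepG2 cells at 24 h via RT-PCR and capillary electrophoresis of labelled fragments. Activity fitted in both directions relative to DMSO baseline.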

Experiment [4] can be described thus: ATG_CMV_CIS: Attagene CIS-FACTORIAL HepG2 Assay for human CMV (Internal Marker) (AID 2282928).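 Note: endpoint acts as a background internal control marker rather than a target.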 The following applies: HepG2 CMV promoter reporter, transcription factor profiling; actives raise or lower the signal. A digest of the protocol:
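Cell system: HepG2, transiently transfected multiple reporter units under cis promoters. Exposure: 24 h. Detection: RT-PCR, FAM labeling, HpaI digestion, capillary electrophoresis. Analysis: bidirectional, DMSO baseline.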

Experiment [5] is described as follows: ATG_DR4_LXR_CIS: Attagene CIS-FACTORIAL HepG2 Assay for human Liver X Receptor (LXR), DR4 submotif (AID 2282929). The following applies: HepG2 Attagene DR4 cis-reporter, mRNA transcription; actives raise or lower the signal. A digest of the protocol:
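The endpoint is DR4-element-driven reporter transcripts after 24 h chemical exposure of transfected HepG2 cells. These were measured via RT-PCR and capillary electrophoresis, and gain or loss of signal was fitted relative to DMSO controls.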

Experiment [6] addresses Aryl hydrocarbon receptor (Homo sapiens) (UniProt P35869). Nature of the experiment: ATG_Ahr_CIS: Attagene CIS-FACTORIAL HepG2 Assay for human Aryl Hydrocarbon Receptor (Ahr) (AID 2282930). The following applies: HepG2 AhR cis-factorial reporter transcription; actives raise or lower the signal. A digest of the protocol: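 Reporter mRNA levels, quantified by RT-PCR and fluorescent capillary electrophoresis, reflect endogenous AhR transcriptional activity in HepG2 cells carrying transfected cis-promoter reporter constructs. Readout at 24 h post-dose; gain or loss fitted against DMSO baseline.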

The nature of experiment [7]: ATG_AP_1_CIS: Attagene CIS-FACTORIAL HepG2 Assay for human Activator Protein 1 (AP-1) (AID 2282931). The following applies: HepG2 Attagene cis-factorial AP-1 reporter mRNA; actives raise or lower the signal. A digest of the protocol:
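Readout is reporter transcript level from endogenous transcription factor activity, quantified by RT-PCR with fluorescent primer extension and capillary electrophoresis. Transiently transfected HepG2 cells, 24 h exposure. Curves fitted both directions versus DMSO.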

Experiment [8] in a line: ATG_AP_2_CIS: Attagene CIS-FACTORIAL HepG2 Assay for human Activator Protein 2 (AP-2) (AID 2282932). The following applies: HepG2 AP-2 cis-reporter, Attagene transcription factor profiling; actives raise or lower the signal. The procedure, abridged: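 Step one: transient transfection of HepG2 with reporter transcription units. Step two: 24 h chemical exposure. Step three: RNA extraction, RT-PCR, labelled fragment analysis by capillary electrophoresis; DMSO serves as baseline.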

Experiment [9] is described as follows: ATG_BRE_CIS: Attagene CIS-FACTORIAL HepG2 Assay for human Bone Morphogenetic Protein (BMP) Response Element (BRE) (AID 2282933). The following applies: HepG2 BMP response element reporter, Attagene transcription factor profiling; actives raise or lower the signal. The procedure, abridged: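 Endogenous transcription factor activity read in transiently transfected HepG2 cells after 24 h chemical exposure. Bidirectional curve fitting against DMSO; readout is reporter transcript level by RT-PCR with capillary electrophoresis of labelled products.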

The target in experiment [10] is Transcription factor E2F1 (Homo sapiens) (UniProt Q01094). In words: ATG_E2F_CIS: Attagene CIS-FACTORIAL HepG2 Assay for human E2F Transcription Factor 1 (AID 2282935). The following applies: HepG2 Attagene cis-reporter, E2F reporter RNA transcripts; actives raise or lower the signal. The procedure, abridged: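 Total RNA from 24 h-treated, reporter-transfected HepG2 cells undergoes DNase I treatment, oligo(dT) reverse transcription, PCR and 6-FAM primer extension before capillary electrophoresis.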

A short description of experiment [11]: ATG_E_Box_CIS: Attagene CIS-FACTORIAL HepG2 Assay for human Enhancer Box (E-box) (AID 2282936). The following applies: HepG2 E-box cis-reporter transcription, actives raise or lower the signal. A digest of the protocol: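 DMSO served as negative control and baseline for bidirectional fitting. Human hepatoma HepG2 cells, transiently transfected with cis-reporter constructs, were dosed 24 h; reporter mRNA read by RT-PCR and capillary electrophoresis.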

The nature of experiment [12]: ATG_M_61_CIS: Attagene CIS-FACTORIAL HepG2 Assay for M61 Transcription Factor (Internal Marker) (AID 2282937). The following applies: HepG2 Attagene CIS-FACTORIAL M61 internal marker reporter; actives raise or lower the signal. A digest of the protocol:
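Readout is reporter mRNA by RT-PCR, fluorescent primer extension and capillary electrophoresis, with gain or loss fitted relative to DMSO. Transfected HepG2 cells carrying endogenous-TF-driven cis reporters were exposed to chemicals for 24 hours.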

The nature of experiment [13]: ATG_EGR_CIS: Attagene CIS-FACTORIAL HepG2 Assay for human Early Growth Response 1 (EGR1) (AID 2282938). The following applies: HepG2 Attagene CIS-FACTORIAL EGR reporter mRNA; actives raise or lower the signal. The procedure, abridged:
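After 24 h compound exposure, RNA from reporter-transfected HepG2 cells was reverse-transcribed, PCR-amplified, fluorescently labelled and resolved by capillary electrophoresis. EGR1 reporter transcript changes, up or down, were fitted against DMSO, reflecting endogenous transcription-factor activity.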

Experiment [14] is described as follows: ATG_M_19_CIS: Attagene CIS-FACTORIAL HepG2 Assay for M19 Transcription Factor (Internal Marker) (AID 2282939). The following applies: HepG2 Attagene CIS-FACTORIAL M19 internal marker reporter; actives raise or lower the signal. The procedure, abridged: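 Internal marker readout, fitted in both directions against DMSO, from HepG2 cells carrying transfected cis-element reporter constructs; RT-PCR and capillary electrophoresis of reporter mRNA after 24 h exposure.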

A short description of experiment [15]: ATG_ERE_CIS: Attagene CIS-FACTORIAL HepG2 Assay for Estrogen Response Element (ERE) (AID 2282940). The following applies: HepG2 ERE cis-reporter, Attagene RNA transcript; actives raise or lower the signal. A digest of the protocol:
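After 24 h compound treatment, RNA from transfected HepG2 cells was reverse-transcribed, reporter cDNA PCR-amplified, FAM-labelled, HpaI-cut and resolved by capillary electrophoresis. ERE-driven cis reporter transcripts reflect endogenous factors; gain or loss scored against DMSO.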

Experiment [16] can be described thus: ATG_Ets_CIS: Attagene CIS-FACTORIAL HepG2 Assay for human Erythroblast Transformation Specific (ETS) (AID 2282941). The following applies: HepG2 ETS cis-reporter transcription, actives raise or lower the signal. The procedure, abridged: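 After transient cis-reporter transfection, HepG2 cells receive test chemical for 24 h. Reporter mRNA levels, measured by RT-PCR and capillary electrophoresis fluorescence, are analysed bidirectionally relative to the DMSO baseline.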

The target of experiment [17] is Hepatocyte nuclear factor 3-beta (Homo sapiens) (UniProt Q9Y261). Nature of the experiment: ATG_FoxA2_CIS: Attagene CIS-FACTORIAL HepG2 Assay for human Forkhead box A2 (FOXA2) (AID 2282942). The following applies: HepG2 cis-reporter transcription factor activity, 24 h; actives raise or lower the signal. A digest of the protocol:
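Endogenous transcription factor activity is captured via cis-element-driven reporter transcripts in transfected HepG2. Total RNA taken at 24 h post-dosing; labelled RT-PCR products resolved by capillary electrophoresis. Gain or loss fitted versus DMSO.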

The nature of experiment [18]: ATG_FoxO_CIS: Attagene CIS-FACTORIAL HepG2 Assay for human Forkhead box O (FoxO) (AID 2282943). The following applies: HepG2 Attagene cis-reporter, FoxO element, mRNA; actives raise or lower the signal. The procedure, abridged: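 Endogenous transcription factor activity read from multiplexed cis-promoter reporter transcripts in transiently transfected HepG2, 24 h after dosing. Reporter RNA measured via RT-PCR plus capillary electrophoresis of FAM-labeled products; gain or loss relative to DMSO.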

A short description of experiment [19]: ATG_GATA_CIS: Attagene CIS-FACTORIAL HepG2 Assay for human GATA Binding Protein (AID 2282944). The following applies: HepG2 GATA cis-element reporter, Attagene multiplex mRNA; actives raise or lower the signal. A digest of the protocol:
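Reporter transcripts from a GATA cis-regulated unit, among multiplexed reporters in transfected HepG2 cells, were measured by RT-PCR with capillary electrophoresis after 24 h dosing. Induction or loss scored relative to DMSO.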

Experiment [20] deals with Retinoic acid receptor alpha (Homo sapiens) (UniProt P10276). Nature of the experiment: ATG_DR5_RAR_CIS: Attagene CIS-FACTORIAL HepG2 Assay for human Retinoic Acid Receptor Alpha (RARE), DR5 submotif (AID 2282934). The following applies: HepG2 Attagene cis-factorial RARE DR5 reporter, mRNA; actives raise or lower the signal. The procedure, abridged:
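Reporter transcripts from a DR5-regulated unit, measured via RT-PCR plus capillary electrophoresis, reflect endogenous RAR activity in transiently transfected human HepG2 liver cells. Exposure lasted 24 h; gain or loss of signal scored against DMSO.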

Results on seven compounds are retold here after PubChem BioAssay (EPA / NIEHS).

Records with an inconclusive call do not appear. Active and inactive are the calls of the source. Rule for the calls, unless noted: active = hit-call score of the fitted dose curve at least 0.9, where 1 is the maximum; inactive = score below 0.9.

Sequence of Transcription factor E2F1 (Homo sapiens) (Q01094 whole entry, looked up): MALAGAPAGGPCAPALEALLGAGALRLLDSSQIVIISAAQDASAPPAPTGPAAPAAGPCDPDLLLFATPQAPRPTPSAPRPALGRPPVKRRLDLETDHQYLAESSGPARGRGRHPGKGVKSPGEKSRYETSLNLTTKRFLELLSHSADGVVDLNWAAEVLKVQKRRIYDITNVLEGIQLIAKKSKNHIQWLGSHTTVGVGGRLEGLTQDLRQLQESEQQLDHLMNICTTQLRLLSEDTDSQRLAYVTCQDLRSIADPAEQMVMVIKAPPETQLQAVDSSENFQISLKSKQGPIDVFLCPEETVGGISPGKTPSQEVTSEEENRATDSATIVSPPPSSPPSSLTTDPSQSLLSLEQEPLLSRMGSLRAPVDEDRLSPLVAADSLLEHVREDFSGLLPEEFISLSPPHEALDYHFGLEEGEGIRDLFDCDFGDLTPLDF
Sequence of Aryl hydrocarbon receptor (Homo sapiens) (P35869 whole entry, looked up): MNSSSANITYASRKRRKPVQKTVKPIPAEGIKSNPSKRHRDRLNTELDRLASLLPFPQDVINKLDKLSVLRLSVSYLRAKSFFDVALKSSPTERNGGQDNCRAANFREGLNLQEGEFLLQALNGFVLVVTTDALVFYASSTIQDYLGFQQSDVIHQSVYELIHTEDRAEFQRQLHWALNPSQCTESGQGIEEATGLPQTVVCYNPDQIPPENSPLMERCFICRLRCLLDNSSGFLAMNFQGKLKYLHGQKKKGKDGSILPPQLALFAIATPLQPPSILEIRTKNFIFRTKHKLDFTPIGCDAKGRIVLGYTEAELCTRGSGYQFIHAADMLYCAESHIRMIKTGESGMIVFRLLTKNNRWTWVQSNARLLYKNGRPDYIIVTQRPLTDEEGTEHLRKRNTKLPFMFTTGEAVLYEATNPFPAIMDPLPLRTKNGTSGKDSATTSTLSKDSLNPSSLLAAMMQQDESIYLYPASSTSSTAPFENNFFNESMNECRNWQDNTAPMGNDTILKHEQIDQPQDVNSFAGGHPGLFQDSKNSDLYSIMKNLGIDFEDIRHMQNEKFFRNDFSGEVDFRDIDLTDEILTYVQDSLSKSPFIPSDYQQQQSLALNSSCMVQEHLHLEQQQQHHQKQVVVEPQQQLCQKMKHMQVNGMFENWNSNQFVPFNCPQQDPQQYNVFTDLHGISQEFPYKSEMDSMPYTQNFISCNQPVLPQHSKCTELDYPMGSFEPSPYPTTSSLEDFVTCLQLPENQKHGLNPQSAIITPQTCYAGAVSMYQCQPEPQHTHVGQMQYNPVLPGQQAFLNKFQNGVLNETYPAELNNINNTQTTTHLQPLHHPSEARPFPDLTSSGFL
Sequence of CCAAT/enhancer-binding protein beta (Homo sapiens) (P17676 whole entry, looked up, the tested form may be a part): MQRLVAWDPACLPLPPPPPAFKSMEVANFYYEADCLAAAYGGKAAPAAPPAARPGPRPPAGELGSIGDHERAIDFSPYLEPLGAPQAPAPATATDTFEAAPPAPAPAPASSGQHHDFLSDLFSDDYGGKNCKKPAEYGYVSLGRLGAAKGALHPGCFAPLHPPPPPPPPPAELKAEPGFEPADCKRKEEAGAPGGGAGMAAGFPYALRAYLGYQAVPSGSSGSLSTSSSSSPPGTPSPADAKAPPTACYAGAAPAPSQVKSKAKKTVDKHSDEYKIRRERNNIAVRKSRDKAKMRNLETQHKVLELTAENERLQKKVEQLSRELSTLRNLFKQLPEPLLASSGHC
Sequence of Hepatocyte nuclear factor 3-beta (Homo sapiens) (Q9Y261 whole entry, looked up): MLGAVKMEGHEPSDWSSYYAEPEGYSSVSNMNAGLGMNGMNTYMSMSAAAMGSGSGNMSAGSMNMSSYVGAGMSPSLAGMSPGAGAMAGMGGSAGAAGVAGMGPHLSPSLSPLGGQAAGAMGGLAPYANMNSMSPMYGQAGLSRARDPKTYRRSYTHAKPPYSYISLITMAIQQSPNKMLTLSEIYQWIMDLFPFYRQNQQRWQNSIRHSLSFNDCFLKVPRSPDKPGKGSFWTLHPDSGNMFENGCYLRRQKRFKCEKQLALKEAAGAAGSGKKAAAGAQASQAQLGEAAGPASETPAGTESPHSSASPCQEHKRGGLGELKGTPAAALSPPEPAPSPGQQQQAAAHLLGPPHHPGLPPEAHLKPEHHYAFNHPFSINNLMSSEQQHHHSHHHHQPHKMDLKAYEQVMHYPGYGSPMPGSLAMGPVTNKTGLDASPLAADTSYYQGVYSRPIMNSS
Sequence of Retinoic acid receptor alpha (Homo sapiens) (P10276 whole entry, looked up): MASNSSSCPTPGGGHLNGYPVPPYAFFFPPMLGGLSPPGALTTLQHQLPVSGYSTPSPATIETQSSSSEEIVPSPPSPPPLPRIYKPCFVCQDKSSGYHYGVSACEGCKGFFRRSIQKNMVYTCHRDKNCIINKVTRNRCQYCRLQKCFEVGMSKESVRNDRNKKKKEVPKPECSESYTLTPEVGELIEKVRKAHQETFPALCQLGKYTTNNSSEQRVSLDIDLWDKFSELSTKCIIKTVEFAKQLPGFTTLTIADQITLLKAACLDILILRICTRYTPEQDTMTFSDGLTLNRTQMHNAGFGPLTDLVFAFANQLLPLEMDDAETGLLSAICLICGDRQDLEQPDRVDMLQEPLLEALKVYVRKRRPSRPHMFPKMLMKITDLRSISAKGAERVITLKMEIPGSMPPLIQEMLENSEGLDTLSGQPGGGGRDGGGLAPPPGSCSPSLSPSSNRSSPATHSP

Take `CO[Si](CCCS)(OC)OC`: the compound was classed as inactive in experiment [1], in [2], in experiment [3], in experiment [4], in experiment [5] and in experiment [6]. The outcome in experiment [7], in [8], in experiment [9], in experiment [10], in [11] and in experiment [12] was inactive. Moreover, the result in experiment [13], in [14], in experiment [16], in [17], in experiment [18] and in experiment [19] was inactive. For the same compound, in [15], the AC50 (as a rule, the concentration at which the activity in the assay is half-maximal) is 68.7 µM (active).
Regarding `C=C[Si](OCCOC)(OCCOC)OCCOC`, the compound was classed as inactive in experiment [1], in experiment [2], in [3], in experiment [4], in [5] and in experiment [6]. In addition, the call in [7], in [8], in experiment [9], in experiment [10], in experiment [12] and in experiment [13] was inactive. In addition, the compound was classed as inactive in experiment [14], in experiment [15], in experiment [16], in [17], in [18] and in experiment [19].
Consider `CCCCNC(=S)NCCCC`, for which the compound was called inactive in experiment [1], in experiment [2], in experiment [3], in [4], in experiment [5] and in experiment [6]. Moreover, the call in experiment [7], in experiment [8], in experiment [9], in experiment [10], in experiment [11] and in experiment [12] was inactive. In addition, the result in experiment [13], in [14], in experiment [15], in experiment [16], in experiment [17] and in [19] was inactive.
In the case of `NNS(=O)(=O)c1ccc(Oc2ccc(S(=O)(=O)NN)cc2)cc1`, the call in experiment [1], in experiment [2], in [3], in [4], in [5] and in experiment [7] was inactive. The result in experiment [8], in experiment [9], in experiment [10], in experiment [11], in experiment [12] and in experiment [13] was inactive. Moreover, the compound was called inactive in [14], in experiment [15], in [16], in experiment [17], in experiment [18] and in [19]. In addition, the AC50 in experiment [6] is 62.3 µM (active).
Consider `CCCCNS(=O)(=O)c1ccccc1`, for which the outcome in experiment [1], in experiment [2], in experiment [3], in experiment [4], in experiment [5] and in experiment [6] was inactive. Also, the outcome in experiment [7], in experiment [8], in experiment [20], in experiment [10], in [11] and in experiment [12] was inactive. Also, the compound was classed as inactive in experiment [13], in experiment [14], in experiment [15], in experiment [16], in [17] and in experiment [18]. The compound was classed as inactive in experiment [19].
For `CC1=CP(=O)(c2ccccc2)CC1` (centres undefined), the result in [1], in experiment [2], in experiment [3], in [4], in experiment [5] and in experiment [6] was inactive. Further, the compound was classed as inactive in experiment [7], in experiment [8], in experiment [9], in experiment [10], in experiment [11] and in experiment [12]. The result in experiment [13], in experiment [14], in experiment [15], in experiment [17], in experiment [18] and in experiment [19] was inactive.
As to `CCCCCCCCCCCCCCCCCCOS(=O)(=O)O`, the AC50 is 10.5 µM (active) in experiment [1]; 11.1 µM (active) in [4]; 20.3 µM (active) in [7]; 57.3 µM (active) in experiment [8]; 54.7 µM (active) in [12]; 52.5 µM (active) in experiment [14]. The AC50 in experiment [15] was 26.8 µM (active); in [17] it was 56.7 µM (active). In addition, the outcome in experiment [2], in experiment [3], in experiment [5], in experiment [6], in [9] and in experiment [10] was inactive. In addition, the result in [11], in experiment [13], in [18] and in experiment [19] was inactive.
